# Measurements: PubChem BioAssay AID1332 (Southern Research Institute, 2008)
# Screen size: about 1,100 compounds; about 170 (15%) were called active. How the calls were made is not given here. The list is a sample of the results.
# Experiment: Mycobacterium tuberculosis H37Rv growth inhibition, confirmatory dose response, cytotoxicity (AID 1332);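 on CC50: Vero cells exposed to compounds for 72 hours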;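 on IC50: bacteria incubated 7 days before adding Alamar blue readout reagent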
# Conditions: M. tuberculosis H37Rv growth inhibition; CC50: measured here: Vero cell cytotoxicity; IC50: measured here: IC50 H37Rv replicates
SMILES,IC50,outcome,CC50
CC(C(=O)O)c1ccc(C(=O)c2ccccc2)s1 (stereo not given),> 20 µg/mL,inactive,
C[N+](C)(CCOc1ccccc1)Cc1ccccc1,> 20 µg/mL,inactive,
CN1CCCCC1CCN1c2ccccc2Sc2ccc(S(C)=O)cc21 (stereo not given),> 20 µg/mL,inactive,
COC(=O)[C@H]1[C@H]2C[C@H]3c4[nH]c5ccccc5c4CCN3C[C@@H]2CC[C@@H]1O,> 20 µg/mL,inactive,
CN(C)[C@@H]1C(=O)C(C(N)=O)=C(O)[C@@]2(O)C(=O)C3=C(O)c4c(O)ccc(Cl)c4[C@@](C)(O)C3C[C@@H]12 (stereo not given in full),13.2 µg/mL,active,
Nc1ccc(S(N)(=O)=O)cc1,> 20 µg/mL,inactive,
CN[C@H](CC(C)C)C(=O)N[C@H]1C(=O)N[C@@H](CC(N)=O)C(=O)N[C@H]2C(=O)N[C@H]3C(=O)N[C@H](C(=O)N[C@H](C(=O)O)c4cc(O)cc(O)c4-c4cc3ccc4O)[C@H](O)c3ccc(c(Cl)c3)Oc3cc2cc(c3O[C@@H]2OC(CO)[C@@H](O)[C@H](O)[C@H]2O[C@H]2C[C@](C)(N)[C@H](O)[C@H](C)O2)Oc2ccc(cc2Cl)[C@H]1O (stereo not given in full),1.06 µg/mL,active,
Cc1onc(-c2c(F)cccc2Cl)c1C(=O)N[C@@H]1C(=O)N2C(C(=O)O)C(C)(C)S[C@H]12 (stereo not given in full),> 20 µg/mL,inactive,
CNCCCC1c2ccccc2C=Cc2ccccc21,17.4 µg/mL,active,> 6 µg/mL
Nc1ccc(S(=O)(=O)c2ccc(N)cc2)cc1,9.09 µg/mL,active,
CCC[C@@H]1C[C@@H](C(=O)N[C@@H](C2O[C@H](SC)[C@H](O)[C@@H](O)[C@H]2O)[C@H](C)Cl)N(C)C1 (stereo not given in full),0.395 µg/mL,active,
CC(C)(C)C(=O)OCOC(=O)[C@@H]1N2C(=O)[C@@H](NC(=O)[C@H](N)c3ccccc3)[C@H]2SC1(C)C,> 20 µg/mL,inactive,
C=C(C)[C@@H]1CC[C@]2(CO)CC[C@]3(C)[C@H](CC[C@@H]4[C@@]5(C)CC[C@H](O)C(C)(C)[C@@H]5CC[C@]43C)[C@@H]12,> 20 µg/mL,inactive,> 6 µg/mL
COc1cc(N)c(Cl)cc1C(=O)NC1CCN(Cc2ccccc2)CC1,> 20 µg/mL,inactive,
Cc1c(N)c(=O)n(-c2ccccc2)n1C,> 20 µg/mL,inactive,
O=C1N=C(O)CN1/N=C/c1ccc(-c2ccc([N+](=O)[O-])cc2)o1,> 20 µg/mL,inactive,
CN(C)C(=O)C(CCN1CCC(O)(c2ccc(Cl)cc2)CC1)(c1ccccc1)c1ccccc1,10.9 µg/mL,active,
C[C@]12C=CC(=O)C=C1CC[C@@H]1[C@@H]2[C@@H](O)C[C@@]2(C)[C@H]1CC[C@]2(O)C(=O)CO,> 20 µg/mL,inactive,
NCc1ccc(S(N)(=O)=O)cc1,> 20 µg/mL,inactive,
NC(N)=NC(N)=NCCc1ccccc1,> 20 µg/mL,inactive,
CCN1CCC[C@H]1CNC(=O)c1c(OC)ccc(Br)c1OC,> 20 µg/mL,inactive,
O=C(O)CCC(=O)Nc1ccc(S(=O)(=O)Nc2nccs2)cc1,> 20 µg/mL,inactive,
CC(=O)Oc1ccccc1C(=O)Oc1ccccc1C(=O)O,> 20 µg/mL,inactive,
CC(=O)N[C@@H](CC(=O)O)C(=O)O,> 20 µg/mL,inactive,
C=C1c2cccc(O)c2C(O)=C2C(=O)[C@]3(O)C(O)=C(C(N)=O)C(=O)[C@@H](N(C)C)[C@@H]3[C@@H](O)[C@H]12,> 17.9 µg/mL,active,
Clc1ccc(Cn2c(CN3CCCC3)nc3ccccc32)cc1,3.58 µg/mL,active,

SMILES,IC50,outcome,CC50
CCOC(=O)[C@H](CCc1ccccc1)N[C@@H](C)C(=O)N1C(C(=O)O)C[C@@H]2CCC[C@@H]21 (stereo not given in full),> 20 µg/mL,inactive,
CCCc1cc(=O)[nH]c(=S)[nH]1,> 20 µg/mL,inactive,
CO[C@H]1C[C@H](O[C@H]2[C@H](C)[C@@H](O[C@@H]3O[C@H](C)C[C@H](N(C)C)[C@H]3O)[C@@H](C)C[C@@]3(CO3)C(=O)[C@H](C)[C@@H](O)[C@@H](C)[C@@H](C)OC(=O)[C@@H]2C)O[C@@H](C)[C@@H]1O,> 20 µg/mL,inactive,
CCC1NC(=O)c2cc(S(N)(=O)=O)c(Cl)cc2N1 (stereo not given),> 20 µg/mL,inactive,
CN(C)CCn1nnnc1SCC1=C(C(=O)O)N2C(=O)[C@@H](NC(=O)Cc3csc(N)n3)[C@H]2SC1,> 20 µg/mL,inactive,
CCCCc1cc2ccccc2c(OCCN(C)C)n1,13.5 µg/mL,active,
CCc1cc(C(N)=S)ccn1,1.95 µg/mL,active,
C[C@@H]1O[C@@H](O[C@H]2[C@H](Oc3cc(O)c4c(c3)O[C@H](c3ccc(O)cc3)CC4=O)O[C@H](CO)[C@@H](O)[C@@H]2O)[C@H](O)[C@H](O)[C@H]1O,> 20 µg/mL,inactive,
CCC[C@@H]1C[C@@H](C(=O)N[C@@H]([C@H]2O[C@H](SC)[C@H](O)[C@@H](O)[C@@H]2O)[C@@H](C)O)N(C)C1,11.6 µg/mL,active,
CN1CCC(=C2c3ccccc3Sc3ccccc32)CC1,18 µg/mL,active,
CC1(C)S[C@@H]2[C@H](NC(=O)[C@H](N)c3ccccc3)C(=O)N2[C@H]1C(=O)O,> 20 µg/mL,inactive,
CN1CCc2c(c3ccccc3n2Cc2ccccc2)C1,> 20 µg/mL,inactive,
Cn1nnnc1SCC1=C(C(=O)O)N2C(=O)[C@@H](NC(=O)[C@H](O)c3ccccc3)[C@H]2SC1,> 20 µg/mL,inactive,
CCn1cc(C(=O)O)c(=O)c2cnc(N3CCCC3)nc21,> 20 µg/mL,inactive,
COc1ccc(C(=O)c2ccccc2)c(O)c1,> 20 µg/mL,inactive,
COc1cc(-c2ccc(N=Nc3ccc4c(S(=O)(=O)O)cc(S(=O)(=O)O)c(N)c4c3O)c(OC)c2)ccc1N=Nc1ccc2c(S(=O)(=O)O)cc(S(=O)(=O)O)c(N)c2c1O,> 20 µg/mL,inactive,
CC(C(=O)O)c1ccc(N2Cc3ccccc3C2=O)cc1 (stereo not given),> 20 µg/mL,inactive,
CC1(C)OC(=O)NC1=O,> 20 µg/mL,inactive,
CCC(=O)OCC(=O)C1(OC(=O)CC)[C@H](C)C[C@H]2[C@H]3[C@H]([C@@H](O)C[C@@]21C)[C@@]1(C)C=CC(=O)C=C1C[C@H]3Cl (stereo not given in full),> 20 µg/mL,inactive,
COc1cnc(NS(=O)(=O)c2ccc(N)cc2)nc1,> 20 µg/mL,inactive,
CN1CCC(=C2c3ccccc3CC(=O)c3sccc32)CC1,> 20 µg/mL,inactive,
CC1(C)S[C@@H]2[C@H](NC(=O)[C@H](N)c3ccccc3)C(=O)N2[C@H]1C(=O)OC1OC(=O)c2ccccc21 (stereo not given in full),> 20 µg/mL,inactive,
C/C=C(\C)C(=O)O[C@H]1[C@H](OC(C)=O)[C@@]2(CO)C(CC1(C)C)C1=CC[C@@H]3[C@@]4(C)CC[C@H](O[C@@H]5O[C@H](C(=O)O)[C@@H](O[C@@H]6O[C@H](CO)[C@@H](O)[C@H](O)[C@H]6O)[C@H](O)[C@H]5O[C@@H]5O[C@H](CO)[C@@H](O)[C@H](O)[C@H]5O)[C@](C)(CO)C4CC[C@@]3(C)[C@]1(C)C[C@H]2O (stereo not given in full),> 20 µg/mL,inactive,
CCC(=O)OC1(C(=O)CCl)[C@@H](C)C[C@H]2[C@@H]3CCC4=CC(=O)C=C[C@]4(C)[C@@]3(F)[C@@H](O)C[C@@]21C (stereo not given in full),> 20 µg/mL,inactive,
CCc1cccc(CC)c1NC(=O)CN(CC(=O)O)CC(=O)O,> 20 µg/mL,inactive,
COc1c2c(nc3ccccc13)OC(C(C)(O)CO)C2 (stereo not given),> 20 µg/mL,inactive,

SMILES,IC50,outcome,CC50
O=C(O)[C@@H]1[C@H]2C[C@H]3c4[nH]c5ccccc5c4CCN3C[C@@H]2CC[C@@H]1O,> 20 µg/mL,inactive,
CCCCc1ccc(C(=O)O)nc1,3.88 µg/mL,active,> 6 µg/mL
CCCCOc1ccc(OCCCN2CCOCC2)cc1,> 20 µg/mL,inactive,
CC(=O)Oc1ccc(C(c2ccc(OC(C)=O)cc2)c2ccccn2)cc1,> 20 µg/mL,inactive,
O=C1OC(CN2CCOCC2)CN1/N=C/c1ccc([N+](=O)[O-])o1 (stereo not given),> 20 µg/mL,inactive,
C=C[C@]12CN(C)[C@@H]3[C@H]4COC(CC41)[C@]1(C(=O)Nc4ccccc41)[C@@H]32,> 20 µg/mL,inactive,
CCN(CC)CCNC(=O)c1cc(Cl)c(N)cc1OC,> 20 µg/mL,inactive,
c1ccc(CNc2ncnc3nc[nH]c23)cc1,> 20 µg/mL,inactive,
C=C(C)[C@@H]1C2C(=O)O[C@H]1[C@H]1OC(=O)[C@@]34OC3C[C@]2(O)[C@@]14C (stereo not given in full),> 20 µg/mL,inactive,
COc1cc(/C=C/C(=O)N2CCC=CC2=O)cc(OC)c1OC,11.4 µg/mL,active,1.53 µg/mL
CC(=O)[C@H]1CC[C@H]2[C@@H]3C=CC4=CC(=O)CC[C@@]4(C)[C@@H]3CC[C@]12C,> 20 µg/mL,inactive,
COc1cc(NS(=O)(=O)c2ccc(N)cc2)nc(OC)n1,12.6 µg/mL,active,
CC(=O)N(CC(O)CN(C(C)=O)c1c(I)c(C(=O)NCC(O)CO)c(I)c(C(=O)NCC(O)CO)c1I)c1c(I)c(C(=O)NCC(O)CO)c(I)c(C(=O)NCC(O)CO)c1I (stereo not given),> 20 µg/mL,inactive,
CN(C)[C@@H]1C(=O)C(C(N)=O)=C(O)[C@@]2(O)C(=O)C3=C(O)c4c(O)cccc4[C@@](C)(O)[C@H]3[C@H](O)[C@@H]12,> 20 µg/mL,inactive,
O=C1C(CCS(=O)c2ccccc2)C(=O)N(c2ccccc2)N1c1ccccc1 (stereo not given),> 20 µg/mL,inactive,
COc1ncnc(NS(=O)(=O)c2ccc(N)cc2)c1OC,> 20 µg/mL,inactive,
NC[C@@H]1O[C@H](O[C@H]2[C@@H](O)[C@H](O[C@@H]3[C@@H](O)[C@H](N)C[C@H](N)[C@H]3O[C@H]3O[C@H](CN)[C@@H](O)[C@H](O)[C@H]3N)O[C@@H]2CO)[C@H](N)[C@@H](O)[C@@H]1O,> 20 µg/mL,inactive,
CO[C@H]1C=C2CCN(C)[C@H]2C2c3cc4c(cc3C(=O)O[C@@H]21)OCO4 (stereo not given in full),> 20 µg/mL,inactive,
CC(C)(C)NCC(O)COc1cccc2c1CC(O)C(O)C2 (stereo not given),> 20 µg/mL,inactive,
CC[C@@H](C(=O)[C@@H](C)[C@@H](O)[C@H](C)CCc1ccc(C)c(O)c1C(=O)O)[C@H]1O[C@](CC)([C@H]2CC[C@](O)(CC)[C@H](C)O2)C[C@@H]1C,6.19 µg/mL,active,> 6 µg/mL
NC(N)=NCC1COC2(CCCCC2)O1 (stereo not given),> 20 µg/mL,inactive,
C[C@H](CCC(=O)O)[C@H]1CC[C@H]2[C@@H]3[C@H](O)C[C@@H]4C[C@H](O)CC[C@]4(C)[C@H]3CC[C@]12C,> 20 µg/mL,inactive,
CNCCC(Oc1ccccc1OC)c1ccccc1 (stereo not given),> 20 µg/mL,inactive,
CNCCC(Oc1ccc(C(F)(F)F)cc1)c1ccccc1 (stereo not given),9.88 µg/mL,active,> 6 µg/mL
NCC1CCC(C(=O)O)CC1 (stereo not given),> 20 µg/mL,inactive,
